High-throughput results: PubChem, National Center for Advancing Translational Sciences (NCATS)
HTT aggregate – reduces HttQ103-GFP aggregates in PC12 cells | PC12 HttQ103-GFP aggregates, Acumen cytometry, 40 h | Potency, µM (doses to about 46.1 µM), usual class: inhibitors | 1.1% of 220,000 active; active means well fitted curve in the direction sought with a large enough effect; inconclusive means small, poorly fitted or top-dose-only effect, or another doubt; inactive means no such curve, though single readings can be large; an effect the other way counts as inactive or inconclusive; further: nearly all actives have a fitted effect of over 60% in size
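PC12 cells with ecdysone-inducible HTT exon1 Q103-GFP, induced by 100 nM tebufenozide, given compounds in a concentration series. GFP aggregates (1–25 um, 6 SD above background) counted in lysates by laser-scanning cytometry, 488 nm excitation.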
JMJD2E inh – blocks human JMJD2E demethylase activity; 1.6% of 230,000 active; Potency, µM (highest dose often 57.1 µM), usual class: inhibitors; B2RXH2; AID 2147; JMJD2E catalytic domain, FDH-coupled NADH fluorescence (FDH is formaldehyde dehydrogenase); further: nearly all actives have a fitted effect of over 50% in size
HTT ATP protect – Huntington cell model cytoprotection by ATP luminescence; PC12 HTT-Q103 induced, cytoprotection, ATP luminescence, 40 h; Potency, µM (titrated, usually from 56.4 µM), most hits filed as activators; 0.14% of 230,000 active; AID 1471; active means well fitted curve in the direction sought with a large enough effect; inconclusive means small, poorly fitted or top-dose-only effect, or another doubt; inactive means no such curve, though single readings can be large; an effect the other way counts as inactive or inconclusive; further: nearly all actives have a fitted effect of over 45% in size
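Stable PC12 Q103-GFP cells in serum-supplemented, phenol red-free DMEM; induction by tebufenozide at 100 nM final; compound dose series; cell viability quantified luminescently from ATP.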
HPGD inh – inhibitors of human 15-hydroxyprostaglandin dehydrogenase (HPGD). AID 894. purified HPGD, NADH fluorescence kinetic, PGE2 substrate. Potency, µM, most hits filed as inhibitors. P15428. 4.3% of 150,000 active
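NADH formation kinetics: reaction with 30 uM PGE2 and 1 mM NAD+ (final), 20 nM enzyme, Tris-HCl pH 8 with Tween 20, after 15 min compound preincubation at room temperature. Fluorescence change, last versus first of five reads.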
CBFb RUNX1 block – blocks binding between human CBF-beta and RUNX1; Q01196+Q13951; AlphaScreen CBFb-His/RUNX1-biotin binding, biochemical; Potency, µM (titrated, usually from 59.8 µM), actives largely listed as inhibitors; 230,000 tested, under 10 active; AID 1477; active means well fitted curve in the direction sought with a large enough effect; inconclusive means small, poorly fitted or top-dose-only effect, or another doubt; inactive means no such curve, though single readings can be large; an effect the other way counts as inactive or inconclusive
Target sequence (Q01196 whole entry, looked up): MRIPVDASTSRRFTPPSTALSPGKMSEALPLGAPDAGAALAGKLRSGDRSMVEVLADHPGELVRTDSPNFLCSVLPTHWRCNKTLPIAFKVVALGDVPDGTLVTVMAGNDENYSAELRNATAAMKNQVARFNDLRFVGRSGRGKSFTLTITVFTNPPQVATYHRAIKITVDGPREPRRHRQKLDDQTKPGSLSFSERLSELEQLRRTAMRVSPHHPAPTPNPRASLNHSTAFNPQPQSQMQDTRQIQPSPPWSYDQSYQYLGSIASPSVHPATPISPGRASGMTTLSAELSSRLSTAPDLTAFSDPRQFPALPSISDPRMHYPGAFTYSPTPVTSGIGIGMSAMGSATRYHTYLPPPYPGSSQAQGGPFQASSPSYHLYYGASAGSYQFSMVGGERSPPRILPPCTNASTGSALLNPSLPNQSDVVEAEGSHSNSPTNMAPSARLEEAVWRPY
Target sequence (Q13951 whole entry, looked up): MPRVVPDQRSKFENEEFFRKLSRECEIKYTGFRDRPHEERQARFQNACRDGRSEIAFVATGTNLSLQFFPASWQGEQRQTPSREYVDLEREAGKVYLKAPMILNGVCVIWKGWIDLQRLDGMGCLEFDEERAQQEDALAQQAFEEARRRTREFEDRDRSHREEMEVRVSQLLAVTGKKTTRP
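Proteins preincubated together for 20 min at RT before compound addition; 15 min later, nickel and streptavidin beads were added and left 90 min prior to AlphaScreen measurement.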
ALDH1A1 block – ALDH1A1 (human) enzyme inhibition; Purified ALDH1A1, NADH fluorescence, propionaldehyde substrate; Potency, µM (highest dose often 75.3 µM), usual class: inhibitors; 7.3% of 220,000 active
Hits are given with their value; i = inactive; ? = inconclusive; nt = no result shown; [ ] = another dose, or the depositor's remark. An excerpt weighted towards active compounds, which were near 9.8% of everything screened. Unless noted, the call rests on the fitted dose curve; in most records, active means well fitted inhibition curve with a large enough effect (not every such curve was filed as active); inconclusive means small, poorly fitted or top-dose-only effect, or another doubt; inactive means no such curve, though single readings can be large or run the other way.

SMILES	HTT aggregate	JMJD2E inh	HTT ATP protect	HPGD inh	CBFb RUNX1 block	ALDH1A1 block
Cc1c(CNC2CCCC2)c(C(=O)O)c(C)n1Cc1ccccc1	0.79µM	i	i[10 µM]	i	i	i
CN(C)c1ccnc(C(=O)O)c1	i	2.8µM	i	nt	i	?
C#CCn1cc(/C=N/NC(=O)COc2cccc3cccnc23)c2ccccc21	i	i	i[10 µM]	i	i	10µM
Cc1cccc(OC(=O)CCN2C(=O)C3C4C=CC(C5CC45)C3C2=O)c1C (stereo not drawn)	i	i	nt	nt	i	i
CCNc1ccc(Br)cc(C(=O)/C=C/c2ccc(Cl)cc2)c1=O	i	25µM	nt	?	?	25µM
CC(C)(C)c1ccc(NC(=O)Nc2ccc3ccccc3n2)cc1	i[9.22 µM]	i	i[10 µM]	nt	i	nt
CC1CCN(c2c(NCC3CCC(C(=O)NCc4ccccc4Cl)CC3)c(=O)c2=O)CC1 (stereo not drawn)	i	i	nt	16µM	i[2.36 µM]	i
Cc1ccc2[nH]c3c(c2c1)CN(C(=O)CN1CCN(C(=O)c2ccco2)CC1)CC3	i[9.22 µM]	i	i[10 µM]	nt	i	nt
O=C(O)c1cccnc1SC1CC(=O)N(c2ccccc2)C1=O (stereo not drawn)	i[9.22 µM]	i	i[10 µM]	nt	i	nt
C[C@H]1c2cccc(O)c2C(O)=C2C(=O)[C@]3(O)C(O)=C(C(N)=O)C(=O)[C@@H](N(C)C)[C@@H]3[C@@H](O)[C@@H]21	i[9.22 µM]	20µM	i	i	i	i
Cc1ccc(Nc2nnc(-c3ccc(N4CCOCC4)c([N+](=O)[O-])c3)c3ccccc23)cc1	i	i	i[10 µM]	i	i	?
CCCNC(=O)OCc1cccnc1Sc1ccc(C)cc1	i	i	i	nt	i	i
COc1ccc2nc(SCC(=O)N3CCCCCC3)c(C#N)cc2c1	i	?	i[10 µM]	?	i	13µM
CCCS(=O)(=O)N1CCN=C1SCc1cccnc1	i	i	i	nt	i	?
S=c1nc(-c2ccccc2)c(-c2ccccc2)n[nH]1	i[9.22 µM]	i	i[10 µM]	nt	i	0.32µM
Cc1cc(S(=O)(=O)N2CCCC2)c(C)s1	i	i	i	nt	i	7.9µM
CC(C)c1ccc(OCC(=O)Nc2cccc(C(=O)Nc3ccccc3C(=O)O)c2)cc1	i	i	i[10 µM]	nt	i	20µM
Oc1cc(O)c2c(c1)O[C@@H](c1ccc(O)c(O)c1)[C@H](O[C@@]1(c3cc(O)c(O)c(O)c3)Oc3cc(O)cc(O)c3[C@H](O)[C@@H]1O)C2	nt	nt	i[10 µM]	i	nt	i[13.5 µM]
CN(C)S(=O)(=O)c1ccc(NS(=O)(=O)/C=C/c2ccccc2)cc1	i	i	i	i	i	?
Cc1cccc(CNc2nc(-c3ccc(C(=O)N(C)C)cc3)nc3ccccc23)c1	nt	i	i	25.1µM	nt	i
CN1CCN(C(=O)c2ccc(COc3ccc(C(C)(C)C)cc3)o2)CC1	i	i	i	i	i	i
COC(=O)CNc1cccc(C(F)(F)F)c1	i[9.22 µM]	i	i[10 µM]	nt	i	?
O=C(Nc1ccc(N2CCCCC2)c(Cl)c1)c1cccnc1	i	i	i	i	i	?
COc1ccc(C(=O)CSc2nnc(-c3ccco3)n2C)cc1	i	i	i	i	i	?
CC(=O)c1cccc(CN2CCN(Cc3ccc(F)cc3)C(CCO)C2)c1 (stereo not drawn)	i[9.22 µM]	i	i[10 µM]	nt	i	28µM
SMILES	HTT aggregate	JMJD2E inh	HTT ATP protect	HPGD inh	CBFb RUNX1 block	ALDH1A1 block
Cc1cc(-c2n[nH]c(=S)n2/N=C/c2cccs2)n[nH]1	i	i	i[10 µM]	?	i	i
O=C(Nc1ccccc1Cl)c1ccc(-n2cccn2)c([N+](=O)[O-])c1	i	i	i[10 µM]	nt	i	8.9µM
CCOC(=O)C1=C(CC)Nc2ccccc2N=C1NC(=O)c1ccc(S(=O)(=O)N2CCCC2)cc1	i	i	i	nt	i	14µM
Cc1ccc(NC(=S)NCC2CCCO2)c(OC(F)F)c1 (stereo not drawn)	i	i	i[10 µM]	i	i	?
Cc1ccc(/C=C/C(=O)NCc2cccs2)o1	?	?	i[10 µM]	nt	i	3.98µM
CCCS(=O)(=O)N1CCC(C(=O)NCc2ccc(F)cc2)CC1	i	i	nt	i	i	i
CC1(C)CC(=O)c2sc(NS(=O)(=O)Cc3ccccc3)nc2C1	i	i	i[10 µM]	?	i	i
COc1cc(NC(=S)NCCc2ccc(S(N)(=O)=O)cc2)c(OC)cc1Cl	i	i	i	nt	i	11.2µM
CC(=O)Oc1ccc(C(=C2CCCCC2)c2ccc(OC(C)=O)cc2)cc1	i	nt	i	nt	?	nt
O=C(O)c1cc(Br)ccn1	i	18µM	i	nt	nt	?
O=[N+]([O-])c1ccc(Cl)cc1N1CCOCC1	i[9.22 µM]	i	i[10 µM]	nt	i	i
CCOC(=O)N1CCC(Nc2c(NCCCN3CCN(C4CCCCC4)CC3)c(=O)c2=O)CC1	i	i	i	nt	i	i
CC(C)(C)NC(=S)NNC(=O)c1cccc(Br)c1	11µM	i	i	nt	i	11µM
O=C1COc2ccc(C(=O)CCl)cc2N1	i[9.22 µM]	i	i[10 µM]	nt	i	0.11µM
COC(=O)c1c(SCC(=O)Nc2ccc(C)c(C)c2)nc(=O)[nH]c1C	i[9.22 µM]	i	i[10 µM]	nt	i	nt
COC(=O)NC(CC(C)=O)c1cccc(F)c1 (stereo not drawn)	nt	nt	i[10 µM]	nt	i[13.1 µM]	i[13.5 µM]
CCC1C(C#N)=C(N)OC2=C1C(=O)CC(C)(C)C2 (stereo not drawn)	i	i	i[10 µM]	i	i	i
CCC(=O)N1CCc2cc(S(=O)(=O)CCC(=O)N3CCc4ccccc4C3)ccc21	i	i	i[10 µM]	i	i	13µM
Cc1cc(C)n(-c2ccc(C(=O)NCCCN3CCOCC3)cc2)n1	i	i	i	nt	i	i
COc1ccccc1C(=O)O/N=C(/c1ccncc1)c1ccc([N+](=O)[O-])cc1	i	i	i	nt	i	20µM
O=C(COC(=O)c1c2c(nc3ccccc13)CCCC2)Nc1ccc2c(c1)OCO2	i[9.22 µM]	?	i	i	i	8.9µM
CC1OC(O[C@H]2CC[C@]3(C)C4C=C[C@]56OC[C@@]7(CC[C@@H](C)[C@H](C)C75)[C@H](O)C[C@@]6(C)[C@]4(C)CC[C@H]3C2(C)C)C(OC2OC(CO)C(O)C(O)C2OC2OCC(O)C(O)C2O)C(O)C1O (stereo partly drawn)	i[9.22 µM]	i	i[10 µM]	nt	i	nt
O=C(c1ccc(F)cc1)N1CCC(c2ccccc2)C1 (stereo not drawn)	i[9.22 µM]	i	i[10 µM]	nt	i	i
Cc1cccc(-n2ncc3c(N4CC(C)CC(C)C4)ncnc32)c1 (stereo not drawn)	22.4µM	i	i	i	i	25.1µM
CN(C(=O)c1ccc(COc2ccccc2Br)o1)c1ccccc1	?	i	nt	nt	i	i
